Screening results from PubChem.
The sample as a whole holds a higher share of hits than the screen did.
GBA activity: alters purified human glucocerebrosidase activity; P04062; purified enzyme, resorufin glucoside fluorescence (screen aimed at inhibitors), 20 min; Potency, µM; 48,000 tested, 1.1% active; AID 360; in the data active means potency below about 15 µM;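 further: the screen sought inhibitors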
Target sequence (P04062 whole entry, looked up): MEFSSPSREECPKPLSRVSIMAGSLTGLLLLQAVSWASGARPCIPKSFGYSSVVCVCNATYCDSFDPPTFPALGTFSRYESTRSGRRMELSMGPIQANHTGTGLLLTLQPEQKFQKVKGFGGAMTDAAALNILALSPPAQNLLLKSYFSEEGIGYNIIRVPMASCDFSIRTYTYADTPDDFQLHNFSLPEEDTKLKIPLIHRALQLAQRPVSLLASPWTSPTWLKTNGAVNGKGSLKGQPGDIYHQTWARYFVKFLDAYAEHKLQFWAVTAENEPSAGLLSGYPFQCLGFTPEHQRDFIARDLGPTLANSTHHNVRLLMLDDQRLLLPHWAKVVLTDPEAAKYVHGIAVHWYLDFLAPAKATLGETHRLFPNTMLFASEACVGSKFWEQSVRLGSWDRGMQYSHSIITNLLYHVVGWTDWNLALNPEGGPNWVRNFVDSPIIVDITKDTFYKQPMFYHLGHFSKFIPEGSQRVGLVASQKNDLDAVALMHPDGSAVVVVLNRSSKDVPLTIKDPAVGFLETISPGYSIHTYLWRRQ
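Wild-type enzyme at 0.2 nM final in 50mM citric acid/KH2PO4, 10mM sodium taurocholate, 0.01% tween-20, pH 5.9, with resorufin beta-D-glucopyranoside at 30 uM final. Compounds titrated, 20 min at RT, red fluorescence read; AC50 from titration.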
The depositor's hits bear a star; i = inactive. Potency means the concentration at half of the fitted maximal effect.

SMILES	GBA activity
O=c1nc2scc(-c3ccccc3)n2c2ccccc12	>77
CCCC(=O)Nc1ccc(N2CCN(C(=O)CCC)CC2)cc1	>77
Cc1ccccc1OCc1nc(-c2ccc(NC(=O)c3ccco3)cc2)no1	>77
CN1CCc2c(sc3c2c(=O)n(-c2ccccc2)c2nnc(SCc4ccccc4F)n32)C1	>77
CCc1ccc(CNc2ccc(N3CCN(C(C)=O)CC3)cc2)cc1	12*
O=C(O)c1cc(S(=O)(=O)N2CCCCC2)ccc1F	>77
Cc1cc(C(=O)Nc2ccc(N3CCOCC3)cc2)c2ccccc2n1	>77
Cc1ccc(-n2c(SCc3cn4ccsc4n3)nc3ccccc3c2=O)cc1	i
COc1ccc(OCCn2c(=N)n(CCO)c3ccccc32)cc1	4.3*
O=C(Nc1ccc(-c2noc(CCc3ccccc3)n2)cc1)c1cccnc1	14*
c1ccc(-c2nc(NCc3cccnc3)c3oc4ccccc4c3n2)cc1	>77
COc1ccccc1NC(=O)c1ccc(NS(=O)(=O)c2c(C)noc2C)cc1	i
CCC1CCCCN1C(=O)N[C@@H](Cc1ccccc1)C(=O)O (some centres undefined)	>77
CCCCn1c2nc3ccccc3nc2c2c(=O)n(CCC(C)C)cnc21	>77
Cc1ccnc(NC(=O)c2cc(S(=O)(=O)N3CCCCC3)ccc2Cl)c1	>77
Cc1cccc2c(=O)c(C(=O)N3CCCCCC3)c[nH]c12	6.5*
Cc1ccc(N(C(=O)Cn2nnc(-c3ccc(C)o3)n2)C(C(=O)NC2CCCC2)c2ccco2)cc1 (centres undefined)	>77
CC(SCCc1ccccn1)C(=O)O (centres undefined)	>77
COc1cccc(NS(=O)(=O)c2ccc(OC)c(OC)c2)c1	>77
O=C(Nc1ccc2nn(-c3ccccc3)nc2c1)c1ccc(Br)o1	>77
COc1ccc(NC(=O)c2cccc(Cn3cc(Br)cn3)c2)cn1	>77
Cc1ccc(S(=O)(=O)c2c(N)n(/N=C/c3ccco3)c3nc4ccccc4nc23)cc1	>77
COc1ccc(OCC(O)Cn2c(=N)n(CCN3CCCCC3)c3ccccc32)cc1 (centres undefined)	>77
CC(=O)Nc1ccc(N2CCN(C(C)=O)CC2)cc1	>77
CC1CCCC(NC(=O)c2ccc3c(=O)n(CC4CCCO4)c(=O)[nH]c3c2)C1C (centres undefined)	1.6*
SMILES	GBA activity
O=c1cc(-c2ccccc2)[nH]n1-c1nc2ccccc2s1	>77
Cc1[nH]n2c(=O)c3c(nc2c1-c1ccc(Cl)cc1)CCC3	12*
CCOc1ccc(-n2cc(C(=O)Nc3cccc(C)n3)c3cc(OC)c(OC)cc3c2=O)cc1	>77
O=C(CSc1nnc(CNC(=O)c2ccccc2F)o1)c1ccccc1	>77
Cc1ccc(C)c(/C(O)=C2\C(=O)C(=O)N(CCCN(C)C)C2c2cccnc2)c1 (centres undefined)	>77
CCn1nnc(NC(=O)c2ccccc2Br)n1	>77
N#Cc1ccccc1NC(=O)c1ccccc1OCC(=O)Nc1ccc2c(c1)oc1ccccc12	11*
Cc1noc(C)c1S(=O)(=O)Nc1ccc(C(=O)NCCc2ccccc2)cc1	1.6*
O=C(NCCN1CCOCC1)NC1(C(F)(F)F)Oc2ccc(Cl)cc2O1 (centres undefined)	9.8*
c1ccc(CNc2ccc3c(c2)ncn3C2CCCCC2)nc1	>77
COCc1nnc(NC(=O)c2sc3ccccc3c2Cl)s1	>77
CCOC(=O)N1CCC(NC(=O)CCc2c(C)nc3c(c(C)nn3C(C)(C)C)c2C)CC1	>77
O=C(c1ccco1)n1nc(NCc2ccccc2)nc1NCc1ccccc1	i
CCCCN1CC(COc2ccccc2)OC1=O (centres undefined)	>77
O=C(Nc1cccc(C(=O)N2CCOCC2)c1)c1cccnc1	>77
COC(=O)c1cccc(S(=O)(=O)N2CCN(c3nc4ccccc4s3)CC2)c1	>77
COc1ccc(C2CC(C(F)(F)F)n3nc(CO)c(Cl)c3N2)cc1OC (centres undefined)	5.9*
CCn1cc(C(=O)Nc2nncs2)c(=O)c2cc(F)c(N3CCN(C(=O)c4ccco4)CC3)cc21	>77
O=C(Cn1nnc(-c2ccccc2F)n1)Nc1ccc(S(=O)(=O)NC2CCCC2)cc1	6.9*
O=C(CSc1nnc(-c2ccc(S(=O)(=O)N3CCCC3)cc2)o1)NCc1ccco1	>77
CCSc1nnc(NC(=O)c2ccc(C)o2)s1	>77
O=C1C(=O)N(CCCN2CCOCC2)C(c2ccccn2)/C1=C(\O)c1ccc2c(c1)OCCO2 (centres undefined)	>77
CCOc1nc(Nc2ccc(-c3nc4ccccc4o3)cc2)nc(N2CCOCC2)n1	>77
COc1ccc(CC(=O)Nc2cccc(-c3nnc(-c4cccc(C)c4)o3)c2)cc1OC	11*
COC(=O)c1ccc(C2C(C#N)=C(C)NC3=C2C(=O)CC(C)(C)C3)cc1 (centres undefined)	12*
SMILES	GBA activity
CC1(C)CC(=O)C2=C(C1)NC(SCC(=O)Nc1ccccc1)=C(C#N)C2c1ccco1 (centres undefined)	i
O=C(CSc1nc2ccccc2o1)c1ccc2c(c1)OCCO2	14*
Cn1c(=O)[nH]c(=O)c2c1nc(N1CCNCC1)n2Cc1cccc2ccccc12	>77
Cc1cc2cc(CN(C(=O)C3CC3)C3CCCC3)c3nnnn3c2cc1C	>77
O=c1c2ccccc2[nH]c(=S)n1C1CCCCC1	14*
CN1CCN(c2nc(N3CCN(CCO)CC3)nc3ccccc23)CC1	>77
COc1ccc(S(=O)(=O)N2CCc3ccccc32)cc1C(=O)OCc1nnc(-c2ccccc2)o1	>77
CCCOC(=O)C1[C@H]2C(=O)N(C(C)c3ccc(OC)cc3)C[C@]23C=C[C@H]1O3 (some centres undefined)	13*
O=C(Cn1c(NCCCO)nc2ccccc21)c1ccc(Br)cc1	>77
CC(C(=O)Nc1ccccc1-c1ccccc1)N1CCN(C(=O)c2ccco2)CC1 (centres undefined)	>77
c1cc(-c2nc3cc(Oc4ccc5oc(-c6ccncc6)nc5c4)ccc3o2)ccn1	>77
CNc1nc(N2CCc3ccccc32)ncc1F	>77
Cn1c(=O)n(CCc2ccccc2)c(=O)c2c1nc1n2CCCN1Cc1ccccc1	i
COc1ccc(N2CCN(Cc3cc(=O)oc4cc5c(cc34)CCCC5)CC2)cc1	>77
C=CCNc1nc2ccccc2nc1NS(=O)(=O)c1cccs1	>77
CCn1c(SCc2nc(-c3ccc(OC)c(OC)c3)no2)nnc1-c1cccs1	>77
Cc1cc(C(=O)Nc2c(F)cc(F)cc2Br)c(C)o1	>77
COc1ccc(Cl)c(NCCC(=O)O)c1	>77
CCOC(=O)N1CCN(S(=O)(=O)c2cccc3ccc(C)nc23)CC1	>77
Cc1cc(C)n(-c2nncn2NC(=O)c2ccc(Cl)cc2O)n1	>77
CC1(C)CC(=O)C2=C(C1)Nc1ccccc1N=C2	>77
Cc1cccc(NC(=O)Cn2nnc(-c3cccs3)n2)c1C	>77
CCCc1ccc(OCc2nc(-c3ccc(NC(=O)c4ccco4)cc3)no2)cc1	>77
Cc1cc(C)cc(N2C(=O)C3C4C=CC(C4)C3C2=O)c1 (centres undefined)	>77
O=C(OCC(=O)N1CCN(C(=O)c2ccco2)CC1)c1ccccc1C(=O)c1ccc(Cl)cc1	>77
SMILES	GBA activity
COc1ccc(NC(=O)c2ccc(NS(=O)(=O)c3c(C)noc3C)cc2)cc1OC	0.29*
COc1cc(C(=O)NCc2ccco2)cc(OC)c1OC	>77
COc1ccccc1NS(=O)(=O)c1ccc(Br)s1	>77
CCCCN1CCc2c([nH]c3c(C)cccc23)C1=O	9.8*
N=c1n(CCO)c2ccccc2n1Cc1ccccc1Cl	>77
CCCC(=O)Nc1nc2ccc(NC(=O)c3ccc(Br)o3)cc2s1	>77
